Bioassay records from PubChem.
DT40 TDP1 no CPT = qHTS for Inhibitors of human tyrosyl-DNA phosphodiesterase 1 (TDP1): qHTS in cells in absence of CPT; DT40 Tdp1-/- hTDP1 cells, no CPT, ATP luminescence, 48 h; Potency, µM (highest dose often 46.2 µM), most hits filed as inhibitors; hit rate 15% among 420,000; AID 686978, 2013; note: nearly all actives have a fitted effect of over 55% in size
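Chicken DT40 Tdp1-/- cells complemented with human TDP1, screened without camptothecin (DMSO vehicle only), 400 cells/well. Compounds pin-transferred, cells incubated at 37 °C for at least 48 hr. Growth read as ATP-dependent luminescence (CellTiter-Glo, 30 min at RT).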
HT1080-NT tox = qHTS for induction of synthetic lethality in tumor cells producing 2HG: qHTS for the HT-1080-NT fibrosarcoma cell line | Potency, µM (top dose mostly 46.1 µM), most hits filed as cytotoxic | hit rate 1.6% among 360,000 | HT-1080-NT fibrosarcoma viability, CellTiter-Glo ATP luminescence, 48 h;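 note: NT is the 2HG producing partner of a matched IDH1 knockdown line; nearly all actives have a fitted effect of over 55% in size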
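Toxicity toward the 2HG-producing NT line was scored as %Activity, normalised to DMSO and no-cell wells, from CellTiter-Glo luminescence after 48 hours' treatment.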
IL-1B inflam inh = qHTS for Inhibitors of Inflammasome Signaling: IL-1-beta AlphaLISA Primary Screen; THP-1 LPS/ATP IL-1B secretion, AlphaLISA, 16 h; stronger effect = lower value; activity change, % at 57.5 µM; hit rate 4.7% among 360,000; AID 743279, 2014; in the data active = activity change below about -50%; inconclusive = mostly about -30% to -49%
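Secreted IL-1B measured by AlphaLISA bead assay after 16 h compound exposure of THP-1 cells; compounds (final up to 57.5 uM) added 1 h before LPS (250 ng/mL) and ATP (1.25 mM) stimulation; lower signal means less secretion.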
HT1080 IDH1KD tx = qHTS for induction of synthetic lethality in tumor cells producing 2HG: qHTS for the HT-1080-IDH1KD cell line | HT-1080 IDH1 knockdown viability, ATP luminescence, 48 h | Potency, µM (highest dose often 46.1 µM), most hits filed as cytotoxic | hit rate 2% among 360,000
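Luminescent ATP read-out (CellTiter-Glo, 10 min at room temperature) after 48 h compound exposure at 37 °C gave viability of IDH1-knockdown HT-1080 cells. Activity was normalised to DMSO and cell-free wells, then fitted as concentration-response curves.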
DT40 TDP1 CPT = qHTS for Inhibitors of human tyrosyl-DNA phosphodiesterase 1 (TDP1): qHTS in cells in presence of CPT; chicken DT40 Tdp1-/-;hTDP1 cells + 20 nM CPT, ATP luminescence, 48 h; Potency, µM (series often up to 46.2 µM), most hits filed as inhibitors; hit rate 12% among 420,000; note: nearly all actives have a fitted effect of over 55% in size
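Chicken DT40 Tdp1-/- cells stably complemented with human TDP1 were seeded at 400 cells/well in medium containing 20 nM camptothecin, exposed to pin-transferred compounds, and grown at 37 °C for at least 48 hr. Viability was read as ATP luminescence.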
Large screens that a line does not name were inactive. Compounds with a hit are over-represented: about 19% of the library has one in this group of screens. Unless noted, calls come from the whole dose curve; as a rule, active = well fitted curve in the direction sought with a large enough effect; inconclusive = small, poorly fitted or top-dose-only effect, or another doubt; inactive = no such curve, though single readings can be large; an effect the other way counts as inactive or inconclusive.

CC1CN(C(=O)c2cc(S(=O)(=O)N3CCCC3)ccc2Cl)CC(C)O1 (centres undefined)	DT40 TDP1 no CPT inconclusive
N#CC1=C2SCN(C3CCCCC3)CN2C(=O)CC1c1ccc(F)cc1 (centres undefined)	DT40 TDP1 no CPT 16µM, DT40 TDP1 CPT inconclusive (no result: HT1080-NT tox, IL-1B inflam inh, HT1080 IDH1KD tx)
CCn1cc(CN2N=C(C)CC2c2ccccc2)c(C)n1 (centres undefined)	none
CCOC(=O)N1CCN(C(=O)c2ccc3c(c2)NC(=O)/C(=C\c2cccc(C)c2)S3)CC1	DT40 TDP1 no CPT 13µM, DT40 TDP1 CPT inconclusive
Cc1ccc(N(C(=O)c2csnn2)C(C(=O)NC2CCCCC2)c2cccnc2)cc1C (centres undefined)	none
Cn1cccc1/C=N/NC(=O)c1cc(-c2cccs2)nc2ccccc12	DT40 TDP1 no CPT 5.8µM, HT1080-NT tox inconclusive, HT1080 IDH1KD tx inconclusive, DT40 TDP1 CPT 8.2µM
O=C(OCc1ccc([N+](=O)[O-])cc1)C1CC(=O)N(c2ccccc2)C1 (centres undefined)	none
c1ccc(-c2c(-c3ccccc3)n(Cc3ccco3)c3ncnc(NCCCn4ccnc4)c23)cc1	DT40 TDP1 no CPT inconclusive, HT1080-NT tox 18µM, IL-1B inflam inh -98, HT1080 IDH1KD tx 18µM, DT40 TDP1 CPT inconclusive
NC1=NC[C@H](c2ccccc2)N1CCCCC1CCCCC1	DT40 TDP1 no CPT 7.3µM, IL-1B inflam inh -83, DT40 TDP1 CPT 5.2µM
Cc1ccc(-c2nnc(SCC(=O)N3CCOCC3)nc2-c2ccc(C)cc2)cc1	DT40 TDP1 no CPT inconclusive, DT40 TDP1 CPT 21µM
CCOc1ccc(CN2CCN(Cc3cnc(-c4ccccc4)s3)CC2CCO)cc1 (centres undefined)	DT40 TDP1 no CPT 21µM, DT40 TDP1 CPT inconclusive
CC(C)(C)NC(=O)CCc1nnc(Cc2c[nH]c3ccccc23)o1	DT40 TDP1 CPT inconclusive
Cc1cc(/C=N/n2cnnc2)c(C)n1-c1ccc2c(c1)OCO2	DT40 TDP1 CPT inconclusive
O=C(O)CNC(=O)C1(NC(=O)OCc2ccccc2)CCCC1	DT40 TDP1 CPT inconclusive
Cc1ccc(-n2c(Cn3nc(C(F)F)cc3C(F)F)n[nH]c2=S)cc1	none
CCc1ccccc1NC(=O)Cn1c(=O)n(CC(=O)NCCc2ccccc2)c(=O)c2ccccc21	none (no result: HT1080-NT tox, IL-1B inflam inh, HT1080 IDH1KD tx)
O=C(CSc1nnc(Cn2c(=O)sc3ccccc32)n1-c1ccccc1)Nc1nccs1	DT40 TDP1 no CPT inconclusive, DT40 TDP1 CPT inconclusive
Cn1c(OCc2ccc3c(c2)OCO3)nc2c1c(=O)n(Cc1ccc(Cl)c(Cl)c1)c(=O)n2C	DT40 TDP1 no CPT inconclusive, DT40 TDP1 CPT inconclusive
COc1ccccc1-c1coc2cc(O)ccc2c1=O	none (no result: HT1080-NT tox, IL-1B inflam inh, HT1080 IDH1KD tx)
CC(C)OCCCNC(=O)CN1CCN(Cc2ccccc2Cl)C1=O	DT40 TDP1 no CPT 18.4µM, DT40 TDP1 CPT inconclusive
CCCCOc1cccc(C(=O)NC(=S)Nc2cccc(C(F)(F)F)c2)c1	DT40 TDP1 no CPT 29.1µM, DT40 TDP1 CPT inconclusive
Cc1ccc(OCC(=O)Nc2ccc(S(=O)(=O)Nc3ccccn3)cc2)c(C)c1	DT40 TDP1 no CPT 18µM, DT40 TDP1 CPT inconclusive
Cc1ccc(C)c(Cn2c(=O)n(CCCC(=O)NCc3ccc4c(c3)OCO4)c(=O)c3sccc32)c1	DT40 TDP1 no CPT 15µM, DT40 TDP1 CPT inconclusive (no result: HT1080-NT tox, IL-1B inflam inh, HT1080 IDH1KD tx)
Cc1cc(N/N=C/c2ccccc2O)nc(N2CCOCC2)n1	DT40 TDP1 no CPT inconclusive, IL-1B inflam inh inconclusive
O=C(Nc1ccc(N2CCOCC2)cc1)C1CCCN(S(=O)(=O)c2ccccc2)C1 (centres undefined)	DT40 TDP1 no CPT inconclusive, DT40 TDP1 CPT inconclusive
NS(=O)(=O)OCCCc1ccccc1	DT40 TDP1 CPT inconclusive
CCC(C)(C)C1CCC(=NNC(=O)c2ccoc2C)CC1 (centres undefined)	none
O=C(CN1CCN(Cc2ccccc2Cl)C1=O)NCCc1ccc(Cl)cc1	DT40 TDP1 no CPT inconclusive (no result: HT1080-NT tox, IL-1B inflam inh, HT1080 IDH1KD tx)
O=C1CC(SC(=Nc2ccccc2)Nc2ccccc2)C(=O)N1c1ccc(Cl)c(Cl)c1 (centres undefined)	DT40 TDP1 no CPT 18.4µM, HT1080-NT tox inconclusive, IL-1B inflam inh inconclusive, HT1080 IDH1KD tx inconclusive, DT40 TDP1 CPT inconclusive
COc1cccc(/C=N/NC(=O)C(=O)Nc2ccccc2OC(F)(F)C(F)F)c1O	DT40 TDP1 no CPT 3.3µM, HT1080-NT tox inconclusive, HT1080 IDH1KD tx inconclusive, DT40 TDP1 CPT 3.3µM
COCCn1c(=O)c(-c2ccc(Cl)cc2)nc2cnc(N(C)C)nc21	none (no result: HT1080-NT tox, IL-1B inflam inh, HT1080 IDH1KD tx)
Cn1c2ccccc2c2c(C(=O)N3CCN(C(=O)c4ccco4)CC3)cn(C3CCCCC3)c(=O)c21	DT40 TDP1 no CPT inconclusive, HT1080 IDH1KD tx inconclusive, DT40 TDP1 CPT inconclusive
